In the library only some 1.9% were active in any assay of this set; here they are far more common.
Fam108B inh: blocks mouse Fam108B hydrolase in RBBP9 counter-screen; recombinant Fam108B, FP-Rh probe fluorescence polarization; hit rate 0.33% among 300,000; inhibition, % at 9.51 µM; AID 1947;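 active = inhibition above the screen mean inhibition plus 3 SD, computed separately per campaign, cut at about 18% in these data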;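 note: inhibitors lower polarization as less probe binds the enzyme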
LYPLA2 inh: blocks human lysophospholipase 2, a PME1 counter-screen | O95372 | recombinant LYPLA2, FP-Rh probe fluorescence polarization | inhibition, % at 5.9 µM | hit rate 0.38% among 320,000 | AID 2177;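 active = inhibition above the screen-wide mean plus 3 SD, limit set per campaign, cut at about 26% in these data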;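 note: 0% = LYPLA2 with DMSO and 100% = wells lacking LYPLA2 enzyme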
PREPL inh: human PREPL enzyme inhibition; Q4J6C6; recombinant PREPL, fluorescence polarization activity-based probe; inhibition, % at 5.96 µM; hit rate 0.68% among 320,000;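 note: 0% = enzyme with DMSO and 100% = wells lacking enzyme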
PME-1 primary: blocks human protein phosphatase methylesterase 1; inhibition, % at 5.9 µM; recombinant PME-1, FP-Rh probe fluorescence polarization; Q9Y570; AID 2130; hit rate 0.53% among 320,000;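 active = inhibition above the campaign mean of all compounds plus 3 SD, cut at about 26% in these data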;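 note: competitive labeling of PME-1 active site by serine hydrolase directed probe; 0% = PME-1 with DMSO and 100% = wells lacking PME-1 enzyme; inhibitors block probe labeling so polarization falls and inhibition rises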
LYPLA1 inh: counter-screen for PME1 inhibitors: inhibitors of human LYPLA1; O75608; recombinant LYPLA1, FP-Rh probe fluorescence polarization; inhibition, % at 5.9 µM; hit rate 0.16% among 320,000;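 active = inhibition above the mean of all tested compounds plus 3 SD, set per campaign, cut at about 14% in these data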;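 note: inhibitors block serine hydrolase probe labeling of LYPLA1 so polarization falls; 0% = enzyme with DMSO and 100% = wells lacking LYPLA1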
Target sequence (O75608 whole entry, looked up): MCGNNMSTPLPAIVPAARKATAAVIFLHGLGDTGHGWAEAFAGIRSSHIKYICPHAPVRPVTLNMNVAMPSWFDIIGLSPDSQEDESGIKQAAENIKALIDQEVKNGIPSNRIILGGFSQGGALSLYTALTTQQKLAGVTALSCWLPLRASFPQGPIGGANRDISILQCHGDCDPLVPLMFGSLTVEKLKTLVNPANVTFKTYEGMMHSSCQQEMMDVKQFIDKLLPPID
GSTO1 inh: counter-screen for RBBP9 inhibitors: inhibitors of human GSTO1; P78417; recombinant GSTO1, activity-based probe fluorescence polarization; inhibition, % at 5.96 µM; hit rate 1.1% among 300,000;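 active = inhibition above the campaign mean inhibition plus 3 SD, cut at about 35% in these data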;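 note: 0% = GSTO1-1 with DMSO and 100% = wells lacking GSTO1-1 enzyme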
Target sequence (P78417 whole entry, looked up): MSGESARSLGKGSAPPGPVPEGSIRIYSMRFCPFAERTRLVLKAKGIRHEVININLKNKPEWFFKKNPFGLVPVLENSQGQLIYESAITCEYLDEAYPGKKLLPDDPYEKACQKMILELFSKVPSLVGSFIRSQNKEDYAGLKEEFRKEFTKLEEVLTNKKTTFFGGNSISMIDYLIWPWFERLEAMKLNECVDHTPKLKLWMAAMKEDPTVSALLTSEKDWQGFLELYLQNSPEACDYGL
GSTO1 inh conf: GSTO1 (human) inhibition, confirmation; shares compounds with GSTO1 inh; hit rate 54% among 2,400; recombinant GSTO1, probe fluorescence polarization; inhibition, % at 5.96 µM;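 active = inhibition above the primary screen's cutoff, its mean inhibition plus 3 SD, cut at about 35% in these data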;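 note: loss of polarization as inhibitors block binding of rhodamine sulfonate ester activity probe; 0% = GSTO1 with DMSO and 100% = wells lacking GSTO1 enzyme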
LYPLA1 confirm: LYPLA1 (human) inhibition, confirmation counter-screen; shares compounds with LYPLA1 inh; recombinant LYPLA1, FP-Rh probe fluorescence polarization; inhibition, % at 5.9 µM; hit rate 69% among 480; AID 2233;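 active = mean inhibition across replicates above the hit cutoff set in the primary screen, cut at about 15% in these data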;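 note: loss of FP-Rh probe labeling of LYPLA1 seen as lower polarization; 0% = LYPLA1 with DMSO and 100% = wells lacking LYPLA1 enzyme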
LYPLA2 conf: counter-screen for PME1 inhibitors: confirmation of human LYPLA2 inhibitors | shares compounds with LYPLA2 inh | recombinant LYPLA2, FP-Rh probe fluorescence polarization | inhibition, % at 5.9 µM | hit rate 72% among 1,100 | AID 2232;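 active = mean inhibition across replicates above the hit cutoff set in the primary screen, cut at about 26% in these data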;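 note: blocked labeling of the enzyme by serine hydrolase FP-Rh probe lowers polarization; 0% = enzyme with DMSO and 100% = wells lacking LYPLA2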
PREPL inh cf: human PREPL inhibition, confirmation; recombinant PREPL, fluorescence polarization activity probe; inhibition, % at 5.96 µM; hit rate 67% among 2,000; AID 2803; shares compounds with PREPL inh;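 note: 0% = protein with DMSO and 100% = wells lacking protein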
Starred values were filed as active, the others as inactive; · = no result shown. Cut-off read from the data, not from the text of the source, unless noted: active = inhibition above about 43%; inactive = the rest.

SMILES	Fam108B inh	LYPLA2 inh	PREPL inh	PME-1 primary	LYPLA1 inh	GSTO1 inh	GSTO1 inh conf	others
Oc1ccccc1-c1nc(NC2CCCC2)c2ccccc2n1	7	-14	-1	8	-4	-10	·
C(=C\c1ccccc1)/CN1CCN(c2ncnc3c2oc2ccccc23)CC1	-2	35*	-118	0	15*	-3	·	LYPLA1 confirm=23*;LYPLA2 conf=32*
COC(=O)CCC(=O)OC1(C)C(=O)C2=CN(Cc3ccccc3)C(c3ccc(OC)cc3)=CC2=C(Br)C1=O (stereo not given)	0	0	46*	7	-1	50*	14	PREPL inh cf=42
CCN(c1ccc(NC(=O)c2ccc(N3CCCC3=O)cc2)cc1)C(C)C	5	0	11	7	16*	3	·	LYPLA1 confirm=17*
Cc1ccc2nc(-c3cccc(N)c3)[nH]c2c1	3	8	3	1	1	2	·
Cc1cc(N)ccc1N1CCCC1	13	29*	57*	33*	22*	73*	6	LYPLA1 confirm=1;LYPLA2 conf=4;PREPL inh cf=45*
Cc1noc(NS(=O)(=O)c2ccc(NC(=O)Nc3ccc(Cl)c(Cl)c3)cc2)c1C	8	14	48*	51*	35*	-35	·	LYPLA1 confirm=2;PREPL inh cf=46*
COC(=O)CCC(=O)OC1(C)C(=O)C2=CN(C3CC3)C(c3ccc(OC)cc3)=CC2=C(Br)C1=O (stereo not given)	3	2	75*	8	3	63*	24	PREPL inh cf=69*
CN1CCN(CCC(=O)Nc2ccc3c(c2)OCO3)CC1	-1	-5	2	0	0	5	·
O=C1NC(=O)C(c2ccccc2[N+](=O)[O-])=C1Nc1ccc(O)c(Cl)c1	16	2	8	6	-2	64*	49*
CCC(=O)N1CCN(c2ccc(NC(=S)NC(=O)c3cccc([N+](=O)[O-])c3)cc2)CC1	5	58*	18	0	39*	6	·	LYPLA1 confirm=33*;LYPLA2 conf=55*
CCN1C(=O)[C@H]2[C@@H](c3ccc(-c4ccc(C(C)=O)cc4)cc3)N[C@@](C)(C(=O)OC)[C@H]2C1=O	·	·	11	·	·	·	·
O=C(C[n+]1ccccc1)N/N=C/c1ccc(C(=O)O)cc1	·	-4	3	-4	3	·	·
CC(=O)Nc1ccc(S(=O)(=O)/N=C2\C(=O)c3ccccc3C([O-])=C2n2cc[n+](-c3ccccn3)c2)cc1	9	8	14	3	2	77*	82*
NC(=O)c1cc(N)ccc1N1CCCCC1	0	-1	5	1	2	-1	·
COC(=O)/C(C#N)=C\c1c(OC)[nH]c2ccccc12	3	-1	-2	-2	20*	-6	·	LYPLA1 confirm=3
COc1ccc(-n2nc(C(=O)NCC(=O)N3CCN(Cc4ccccc4)CC3)c3ccccc3c2=O)c(OC)c1	0	79*	5	2	36*	1	·	LYPLA1 confirm=39*;LYPLA2 conf=81*
COc1ccccc1CNC(=O)C1CCC(CNS(=O)(=O)c2cccc3cccnc23)CC1 (stereo not given)	-2	6	-10	6	-1	8	·
CC(Sc1n[nH]c(-c2ccccc2F)n1)C(=O)Nc1ccc(S(N)(=O)=O)cc1 (stereo not given)	·	4	-1	-2	0	·	·
C/C(=N\NC(=O)Cc1cccn1C)c1ccc([N+](=O)[O-])cc1	1	-2	2	-1	-3	-2	·
C[C@@H]1CCCCCCCCC(=O)OCCN(C(=O)OC(C)(C)C)[C@H](C)CCCCCCCCC(=O)OCCN(C(=O)OC(C)(C)C)[C@H](C)CCCCCCCCC(=O)OCCN1C(=O)OC(C)(C)C	·	·	6	·	·	·	·
COc1cccc(NC(=O)COC(=O)c2sccc2C)c1	·	·	8	·	·	·	·
COC(=O)[C@H]1C[C@H](C(=O)O)[C@@H](C)C1(C)C	2	-3	-2	-7	-2	-3	·
